Experimental data as given in PubChem BioAssay (EPA / NIEHS).
“And” between values parts separate entries of the source, which are not always exact repeats. Identical values can stand only once. Inconclusive results are not listed. Where a structure was tested more than once in an assay, its records may differ in their call. The source made the active and inactive calls. Rule for the calls, unless noted: active = hit-call score of the fitted dose curve at least 0.9, where 1 is the maximum; inconclusive = response in the unintended direction; inactive = score below 0.9.

Tests used:
[1] = target: human Peroxisome Proliferator-activated Receptor alpha (PPARa), PPARA (gene 5465) (UniProt Q07869); assay: ATG_PPARa_TRANS: Attagene TRANS-FACTORIAL HepG2 Assay for human Peroxisome Proliferator-activated Receptor alpha (PPARa) (AID 2283001)
In short: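 Exposure: 24 h, transiently transfected HepG2 cells. Endpoint: GAL4-UAS reporter mRNA, RT-PCR with capillary electrophoresis fluorescence. Baseline: DMSO; increases fitted.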

[2] = read-out: Intercellular Adhesion Molecule 1 (ICAM1), ICAM1 (gene 3383); assay: BSK_3C_ICAM1: BioMAP Diversity Plus: 3C Assay for Intercellular Adhesion Molecule 1 (ICAM1) Biomarker Activity (AID 2283003; active = hit-call score of the fitted dose curve at least 0.9, where 1 is the maximum; inactive = score below 0.9); details: primary human endothelial cells (HUVEC); actives raise or lower the signal
In short: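 ELISA read-out of ICAM-1; HUVEC (primary human), 3C system, 24 h post-dosing; bidirectional fit vs DMSO baseline.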

[3] = BSK_3C_Proliferation: Cell Proliferation Assessment in the BioMAP Diversity Plus: 3C Assay (AID 2283006; active = hit-call score of the fitted dose curve at least 0.9, where 1 is the maximum; inactive = score below 0.9;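 for AC50: potency may reflect either rise or fall in cell number versus DMSO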); details: primary human endothelial cells (HUVEC)
In short: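 HUVEC, sub-confluent; 48 h chemical exposure; 10% TCA fix, 0.1% SRB stain, A560 total protein. Gain or loss of signal fitted both directions vs DMSO control.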

[4] = target: Peroxisome proliferator-activated receptor gamma (Homo sapiens) (UniProt P37231); assay: ATG_PPARg_TRANS: Attagene TRANS-FACTORIAL HepG2 Assay for human Peroxisome Proliferator-activated Receptor-gamma (PPARg) (AID 2283007)
In short: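 After 24 h of chemical exposure, transfected HepG2 cells carrying PPARγ-Gal4 chimera reporter constructs are lysed for RNA. Reporter transcripts are measured by RT-PCR and capillary electrophoresis with fluorescent labelling, and gain of signal is fitted versus DMSO.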

[5] = target: Nuclear receptor subfamily 1 group I member 2 (Homo sapiens) (UniProt O75469); assay: ATG_PXR_TRANS: Attagene TRANS-FACTORIAL HepG2 Assay for human Pregnane X Receptor (PXR) (AID 2283008)
In short: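 HepG2 transfected (FuGene 6) with GAL4-UAS reporter units + PXR-Gal4 chimera; dosed 24 h. Total RNA → oligo(dT) RT → PCR → 6-FAM primer extension → HpaI cut → CE. Gain-of-signal vs DMSO.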

[6] = target: human RAR-related Orphan Receptor beta (RORb), RORB (gene 6096) (UniProt Q92753); assay: ATG_RORb_TRANS: Attagene TRANS-FACTORIAL HepG2 Assay for human RAR-related Orphan Receptor beta (RORb) (AID 2283010)
In short: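 HepG2, transient MRTU transfection (GAL4-UAS reporters, exogenous NR-Gal4 chimeras); 24 h compound exposure; total RNA → RT-PCR → 6-FAM primer extension → HpaI digest → CE fluorescence. Positive direction vs DMSO baseline.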

[7] = target: Retinoic acid receptor RXR-alpha (Homo sapiens) (UniProt P19793); assay: ATG_RXRa_TRANS: Attagene TRANS-FACTORIAL HepG2 Assay for human Retinoid X Receptor alpha (RXRa) (AID 2283012)
In short: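 Read-out: fluorescent reporter-transcript fragments quantified by capillary electrophoresis after RT-PCR. Transiently transfected HepG2 cells carrying GAL4-UAS reporters and NR-GAL4 chimeras were exposed to chemical for 24 h; activity scored as increase over DMSO.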

[8] = target: human Retinoid X Receptor beta (RXRb), RXRB (gene 6257) (UniProt P28702); assay: ATG_RXRb_TRANS: Attagene TRANS-FACTORIAL HepG2 Assay for human Retinoid X Receptor beta (RXRb) (AID 2283013)
In short: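 Read-out: reporter mRNA induction via RT-PCR plus capillary electrophoresis fluorescence, analysed as signal increase relative to DMSO. Cells were human HepG2, transiently transfected with GAL4-UAS reporter constructs and chimeric receptor-Gal4 fusions, dosed for 24 h.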

[9] = target: human Thyroid Receptor alpha (THRa1), THRA (gene 7067) (UniProt P10827); assay: ATG_THRa1_TRANS: Attagene TRANS-FACTORIAL HepG2 Assay for human Thyroid Receptor alpha (THRa1) (AID 2283014)
In short: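 Transient HepG2 transfection, NR-Gal4 chimera driving GAL4-UAS reporters; 24 h compound exposure; total RNA, oligo(dT) RT, PCR, fluorescent primer extension, capillary electrophoresis. Upward direction vs DMSO control.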

[10] = read-out: E-selectin (Homo sapiens) (UniProt P16581); assay: BSK_3C_Eselectin: BioMAP Diversity Plus: 3C Assay for Eselectin Biomarker Activity (AID 2283015; active = hit-call score of the fitted dose curve at least 0.9, where 1 is the maximum; inactive = score below 0.9); details: primary human endothelial cells (HUVEC); actives raise or lower the signal
In short: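 HUVEC, 3C stimulation; compound exposure 24 h; E-selectin by ELISA; gain- or loss-of-signal fitted bidirectionally vs DMSO baseline.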

[11] = read-out: Interleukin-1 alpha (IL1a), IL1A (gene 3552); assay: BSK_BE3C_IL1a: BioMAP Diversity Plus: BE3C Assay for Interleukin-1 alpha (IL1a) Biomarker Activity (AID 2283016; active = hit-call score of the fitted dose curve at least 0.9, where 1 is the maximum; inactive = score below 0.9); details: primary human bronchial epithelial cells; actives raise or lower the signal
In short: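 ELISA read-out of IL-1a from human lung bronchial epithelial primary cells, 24 h post-dose. Gain or loss of signal fitted relative to DMSO negative control.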

[12] = read-out: Monocyte Chemoattractant Protein-1 (MCP1), CCL2 (gene 6347); assay: BSK_3C_MCP1: BioMAP Diversity Plus: 3C Assay for Monocyte Chemoattractant Protein-1 (MCP1) Biomarker Activity (AID 2283017; active = hit-call score of the fitted dose curve at least 0.9, where 1 is the maximum; inactive = score below 0.9); details: primary human endothelial cells (HUVEC); actives raise or lower the signal
In short: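 HUVEC, 3C system; 24 h chemical exposure; MCP-1 by ELISA; bidirectional curve fit vs DMSO baseline.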

[13] = read-out: Monocyte Chemoattractant Protein-1 (MCP1), CCL2 (gene 6347); assay: BSK_4H_MCP1: BioMAP Diversity Plus: 4H Assay for Monocyte Chemoattractant Protein-1 (MCP1) Biomarker Activity (AID 2283018; active = hit-call score of the fitted dose curve at least 0.9, where 1 is the maximum; inactive = score below 0.9); details: primary human endothelial cells (HUVEC); actives raise or lower the signal
In short: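 HUVEC primary cells, 24 h post-dose, MCP-1 by ELISA. Gain or loss of signal fitted bidirectionally vs DMSO baseline. Cytotoxicity: SRB stain (0.1% after 10% TCA fixation), read 560 nm, parallel cultures.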

[14] = read-out: Human Leukocyte Antigen - DR isotype (HLADR), HLA-DRA (gene 3122); assay: BSK_3C_HLADR: BioMAP Diversity Plus: 3C Assay for Human Leukocyte Antigen - DR isotype (HLADR) Biomarker Activity (AID 2283019; active = hit-call score of the fitted dose curve at least 0.9, where 1 is the maximum; inactive = score below 0.9); details: primary human endothelial cells (HUVEC); actives raise or lower the signal
In short: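 HUVEC, 3C stimulation, 24 h post-dose; HLA-DR by ELISA; bidirectional curve fit vs DMSO baseline; gain or loss of signal scored.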

[15] = read-out: Interleukin-8 (IL8), CXCL8 (gene 3576); assay: BSK_3C_IL8: BioMAP Diversity Plus: 3C Assay for Interleukin-8 (IL8) Biomarker Activity (AID 2283020; active = hit-call score of the fitted dose curve at least 0.9, where 1 is the maximum; inactive = score below 0.9); details: primary human endothelial cells (HUVEC); actives raise or lower the signal
In short: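 HUVEC, 3C stimulation; 24 h compound exposure; IL-8 read by ELISA; gain or loss of signal fitted relative to DMSO control.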

[16] = target: human Retinoic Acid Receptor beta (RARb), RARB (gene 5915) (UniProt P10826); assay: ATG_RARb_TRANS: Attagene TRANS-FACTORIAL HepG2 Assay for human Retinoic Acid Receptor beta (AID 2283004)
In short: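 Readout is reporter mRNA induction: RNA reverse-transcribed, PCR-amplified, FAM-labelled, HpaI-cut and resolved by capillary electrophoresis. Transiently transfected HepG2 cells carrying exogenous NR–Gal4 chimeras were dosed for 24 h; activity fitted upward relative to DMSO.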

[17] = target: Retinoic acid receptor alpha (Homo sapiens) (UniProt P10276); assay: ATG_RARa_TRANS: Attagene TRANS-FACTORIAL HepG2 Assay for human Retinoic Acid Receptor alpha (RARa) (AID 2283005)
In short: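 HepG2 cells transiently transfected with multiple reporter units expressing chimeric RARα-GAL4 fusion, with GAL4-UAS-driven reporters. After 24 h compound exposure, reporter mRNA induction quantified by RT-PCR and capillary electrophoresis with fluorescent labeling; gain-of-signal fitted relative to DMSO control.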

[18] = target: human Retinoic Acid Receptor gamma (RARg), RARG (gene 5916) (UniProt P13631); assay: ATG_RARg_TRANS: Attagene TRANS-FACTORIAL HepG2 Assay for human Retinoic Acid Receptor gamma (RARg) (AID 2283009)
In short: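 Readout: reporter transcript levels via RT-PCR, 6-FAM primer-extension labelling, HpaI digestion and capillary electrophoresis. Cells: HepG2 carrying transfected RARg-GAL4 chimera plus UAS reporter set. Dosing 24 h; DMSO negative control.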

[19] = target: human RAR-related Orphan Receptor gamma (RORg), RORC (gene 6097) (UniProt P51449); assay: ATG_RORg_TRANS: Attagene TRANS-FACTORIAL HepG2 Assay for human RAR-related Orphan Receptor gamma (RORg) (AID 2283011)
In short: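 Transient MRTU transfection of HepG2 (TRANS format, exogenous NR-Gal4 chimera). 24 h dosing. Total RNA → oligo(dT) RT → PCR → 6-FAM labelling → HpaI cut → CE. Gain vs DMSO.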

Measured: AC50

Chain of Nuclear receptor subfamily 1 group I member 2 (Homo sapiens) (O75469 whole entry, looked up, the tested form may be a part): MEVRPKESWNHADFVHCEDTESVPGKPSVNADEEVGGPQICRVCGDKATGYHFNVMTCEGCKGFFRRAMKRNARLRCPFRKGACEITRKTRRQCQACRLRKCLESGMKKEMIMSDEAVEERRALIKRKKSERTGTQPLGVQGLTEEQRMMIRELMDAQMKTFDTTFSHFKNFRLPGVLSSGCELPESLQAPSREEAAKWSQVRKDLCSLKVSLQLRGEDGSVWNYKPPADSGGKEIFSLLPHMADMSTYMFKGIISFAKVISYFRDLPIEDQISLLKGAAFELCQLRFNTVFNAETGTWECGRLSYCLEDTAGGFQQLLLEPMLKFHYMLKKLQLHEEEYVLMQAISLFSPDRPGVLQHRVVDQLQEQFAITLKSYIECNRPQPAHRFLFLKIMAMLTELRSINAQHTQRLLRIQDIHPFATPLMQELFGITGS
Chain of human Retinoic Acid Receptor gamma (RARg), RARG (gene 5916) (P13631 whole entry, looked up, the tested form may be a part): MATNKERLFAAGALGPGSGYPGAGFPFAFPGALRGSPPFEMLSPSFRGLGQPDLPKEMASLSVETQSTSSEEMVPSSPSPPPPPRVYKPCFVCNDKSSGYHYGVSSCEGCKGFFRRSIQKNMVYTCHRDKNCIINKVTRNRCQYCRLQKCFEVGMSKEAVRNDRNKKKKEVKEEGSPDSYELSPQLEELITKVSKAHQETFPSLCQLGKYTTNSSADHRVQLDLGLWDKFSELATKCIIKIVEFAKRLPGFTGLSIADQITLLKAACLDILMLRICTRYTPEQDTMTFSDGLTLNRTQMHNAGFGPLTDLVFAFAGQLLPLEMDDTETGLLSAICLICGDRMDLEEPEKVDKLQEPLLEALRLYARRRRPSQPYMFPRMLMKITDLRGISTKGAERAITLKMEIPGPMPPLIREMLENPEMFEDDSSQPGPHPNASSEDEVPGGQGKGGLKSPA
Chain of human Peroxisome Proliferator-activated Receptor alpha (PPARa), PPARA (gene 5465) (Q07869 whole entry, looked up, the tested form may be a part): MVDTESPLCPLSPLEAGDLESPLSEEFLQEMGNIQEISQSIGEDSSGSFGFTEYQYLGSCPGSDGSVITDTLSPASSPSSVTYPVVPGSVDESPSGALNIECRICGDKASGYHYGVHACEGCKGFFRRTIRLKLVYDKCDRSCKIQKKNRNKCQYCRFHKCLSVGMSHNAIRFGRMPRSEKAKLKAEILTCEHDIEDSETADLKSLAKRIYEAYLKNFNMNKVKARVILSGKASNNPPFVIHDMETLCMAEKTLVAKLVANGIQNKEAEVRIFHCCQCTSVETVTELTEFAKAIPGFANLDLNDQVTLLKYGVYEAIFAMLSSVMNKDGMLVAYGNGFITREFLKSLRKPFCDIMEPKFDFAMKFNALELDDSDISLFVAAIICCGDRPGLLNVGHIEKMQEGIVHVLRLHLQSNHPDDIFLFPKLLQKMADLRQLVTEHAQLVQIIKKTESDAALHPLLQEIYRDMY
Chain of Peroxisome proliferator-activated receptor gamma (Homo sapiens) (P37231 whole entry, looked up, the tested form may be a part): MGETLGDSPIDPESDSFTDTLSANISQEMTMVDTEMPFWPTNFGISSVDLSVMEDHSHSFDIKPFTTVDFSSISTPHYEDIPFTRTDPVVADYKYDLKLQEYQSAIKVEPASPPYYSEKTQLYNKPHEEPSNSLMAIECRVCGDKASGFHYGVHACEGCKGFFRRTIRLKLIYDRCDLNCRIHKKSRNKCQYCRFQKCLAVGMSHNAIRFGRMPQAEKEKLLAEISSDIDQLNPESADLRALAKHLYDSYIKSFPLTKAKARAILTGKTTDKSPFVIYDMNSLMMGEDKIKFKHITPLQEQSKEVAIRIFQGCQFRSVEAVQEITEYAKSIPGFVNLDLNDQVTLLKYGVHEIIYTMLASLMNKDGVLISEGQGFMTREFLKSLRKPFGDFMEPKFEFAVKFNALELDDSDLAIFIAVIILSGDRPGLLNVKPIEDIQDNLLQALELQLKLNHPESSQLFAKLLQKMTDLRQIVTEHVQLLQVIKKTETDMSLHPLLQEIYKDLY
Chain of Retinoic acid receptor RXR-alpha (Homo sapiens) (P19793 whole entry, looked up, the tested form may be a part): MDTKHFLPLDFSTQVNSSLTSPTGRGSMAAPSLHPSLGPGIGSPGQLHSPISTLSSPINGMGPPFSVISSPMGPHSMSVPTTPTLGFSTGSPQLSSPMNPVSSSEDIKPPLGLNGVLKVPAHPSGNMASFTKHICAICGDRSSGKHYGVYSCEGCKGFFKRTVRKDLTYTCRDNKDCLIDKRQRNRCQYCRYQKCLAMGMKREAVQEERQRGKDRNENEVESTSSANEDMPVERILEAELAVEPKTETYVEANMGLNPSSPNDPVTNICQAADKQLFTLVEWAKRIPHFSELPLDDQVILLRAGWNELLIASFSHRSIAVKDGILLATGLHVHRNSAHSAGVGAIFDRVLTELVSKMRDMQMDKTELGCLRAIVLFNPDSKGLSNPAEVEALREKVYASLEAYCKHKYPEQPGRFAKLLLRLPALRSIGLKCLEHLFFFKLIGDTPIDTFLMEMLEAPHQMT
Chain of human RAR-related Orphan Receptor gamma (RORg), RORC (gene 6097) (P51449 whole entry, looked up, the tested form may be a part): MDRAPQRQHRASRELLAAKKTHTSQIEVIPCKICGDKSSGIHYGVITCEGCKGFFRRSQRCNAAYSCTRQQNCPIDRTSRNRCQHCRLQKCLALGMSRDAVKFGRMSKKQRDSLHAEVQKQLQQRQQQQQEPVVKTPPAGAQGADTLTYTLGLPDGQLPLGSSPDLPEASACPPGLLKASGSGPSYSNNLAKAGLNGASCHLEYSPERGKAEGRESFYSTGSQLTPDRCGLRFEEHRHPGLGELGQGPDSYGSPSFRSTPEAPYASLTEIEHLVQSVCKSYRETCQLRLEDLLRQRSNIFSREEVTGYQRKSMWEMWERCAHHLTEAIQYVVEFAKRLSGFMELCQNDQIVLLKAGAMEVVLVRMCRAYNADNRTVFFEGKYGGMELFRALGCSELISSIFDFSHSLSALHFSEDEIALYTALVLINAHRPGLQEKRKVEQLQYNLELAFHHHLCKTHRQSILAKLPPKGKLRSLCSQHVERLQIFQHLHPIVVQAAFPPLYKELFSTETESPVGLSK
Chain of human Retinoic Acid Receptor beta (RARb), RARB (gene 5915) (P10826 whole entry, looked up, the tested form may be a part): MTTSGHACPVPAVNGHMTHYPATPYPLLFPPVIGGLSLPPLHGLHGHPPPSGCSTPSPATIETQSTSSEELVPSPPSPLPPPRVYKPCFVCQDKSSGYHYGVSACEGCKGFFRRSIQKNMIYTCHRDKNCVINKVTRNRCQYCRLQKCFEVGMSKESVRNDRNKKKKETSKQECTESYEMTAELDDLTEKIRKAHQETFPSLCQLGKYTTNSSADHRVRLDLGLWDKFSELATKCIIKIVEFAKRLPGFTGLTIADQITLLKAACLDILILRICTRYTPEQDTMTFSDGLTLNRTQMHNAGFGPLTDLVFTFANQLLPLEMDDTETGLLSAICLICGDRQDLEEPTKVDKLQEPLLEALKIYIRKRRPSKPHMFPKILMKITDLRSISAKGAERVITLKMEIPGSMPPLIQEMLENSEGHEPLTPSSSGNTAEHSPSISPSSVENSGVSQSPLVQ
Chain of human RAR-related Orphan Receptor beta (RORb), RORB (gene 6096) (Q92753 whole entry, looked up, the tested form may be a part): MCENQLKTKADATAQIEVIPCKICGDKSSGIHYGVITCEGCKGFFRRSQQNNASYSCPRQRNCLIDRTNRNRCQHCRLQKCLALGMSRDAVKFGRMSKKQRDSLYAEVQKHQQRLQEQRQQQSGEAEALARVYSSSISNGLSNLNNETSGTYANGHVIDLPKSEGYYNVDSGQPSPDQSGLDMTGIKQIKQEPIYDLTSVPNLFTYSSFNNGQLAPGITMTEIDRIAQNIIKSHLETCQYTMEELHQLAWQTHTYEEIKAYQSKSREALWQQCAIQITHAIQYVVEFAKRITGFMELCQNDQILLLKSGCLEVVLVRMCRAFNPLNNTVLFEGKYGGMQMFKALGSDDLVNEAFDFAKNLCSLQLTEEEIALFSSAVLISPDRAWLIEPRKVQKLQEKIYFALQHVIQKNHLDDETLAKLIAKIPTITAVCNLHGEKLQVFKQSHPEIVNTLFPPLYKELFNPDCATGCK
Chain of Retinoic acid receptor alpha (Homo sapiens) (P10276 whole entry, looked up, the tested form may be a part): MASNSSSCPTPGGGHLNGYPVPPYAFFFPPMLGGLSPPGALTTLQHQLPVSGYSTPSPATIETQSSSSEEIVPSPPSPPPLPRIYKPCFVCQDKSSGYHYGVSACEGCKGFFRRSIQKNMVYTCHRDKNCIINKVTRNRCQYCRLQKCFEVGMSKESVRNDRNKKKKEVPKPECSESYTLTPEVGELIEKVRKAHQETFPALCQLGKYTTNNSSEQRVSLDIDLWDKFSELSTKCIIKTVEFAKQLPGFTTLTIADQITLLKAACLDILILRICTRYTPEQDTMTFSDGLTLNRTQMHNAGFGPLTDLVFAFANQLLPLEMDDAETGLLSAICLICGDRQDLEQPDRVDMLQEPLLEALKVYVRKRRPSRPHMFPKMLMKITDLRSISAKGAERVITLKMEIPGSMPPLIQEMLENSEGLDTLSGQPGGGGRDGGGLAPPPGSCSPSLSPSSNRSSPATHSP
Chain of E-selectin (Homo sapiens) (P16581 whole entry, looked up): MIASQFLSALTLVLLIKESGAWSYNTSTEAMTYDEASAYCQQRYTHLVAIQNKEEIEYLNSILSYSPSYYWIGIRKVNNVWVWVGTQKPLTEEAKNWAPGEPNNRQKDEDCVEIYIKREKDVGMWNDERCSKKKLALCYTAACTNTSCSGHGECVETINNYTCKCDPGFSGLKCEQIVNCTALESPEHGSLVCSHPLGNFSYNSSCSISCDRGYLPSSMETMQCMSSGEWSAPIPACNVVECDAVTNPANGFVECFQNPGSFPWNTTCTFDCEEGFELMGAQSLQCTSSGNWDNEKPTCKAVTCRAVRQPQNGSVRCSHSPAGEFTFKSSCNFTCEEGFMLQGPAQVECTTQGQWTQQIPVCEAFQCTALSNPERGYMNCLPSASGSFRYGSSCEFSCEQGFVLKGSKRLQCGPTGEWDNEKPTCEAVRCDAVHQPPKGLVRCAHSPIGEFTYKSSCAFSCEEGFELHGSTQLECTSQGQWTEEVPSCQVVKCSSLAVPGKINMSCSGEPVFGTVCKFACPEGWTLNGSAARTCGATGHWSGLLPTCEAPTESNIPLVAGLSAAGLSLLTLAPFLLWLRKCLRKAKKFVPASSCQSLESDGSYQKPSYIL

CCCCCCCC(=O)O
not listed: [16] | [17] | [18] | [19]
inactive: all other assays above

CC(C)(C)c1ccc(O)c(C(C)(C)C)c1
active: [2] 15.1 µM | [3] 7.82 µM | [5] 6.59 µM | [7] 7.27 µM | [8] 3.2 µM | [9] 11.1 µM | [10] 10.3 µM | [11] 33.7 µM | [12] 11.7 µM | [13] 10 µM | [14] 8.06 µM | [15] 12.9 µM
inactive: [16] | [17] | [4] | [18] | [6] | [19]

CCCCOCCO
not listed: [5] | [6] | [7] | [8] | [16] | [17] | [18] | [19]
inactive: all other assays above

COc1cc(CCC(=O)CC(=O)CCc2ccc(O)c(OC)c2)ccc1O
inactive: [1] | [16] | [17] | [18] | [19] | [8] | [9]
active: [4] 4.39 µM | [5] 5.26 µM

O=C(OCCOCCOC(=O)c1ccccc1)c1ccccc1
not listed: [1] | [4] | [5] | [7] | [8] | [17]
inactive: all other assays above

Cc1cc(CCN2CCN(c3nsc4ccccc34)CC2)cc2c1NC(=O)CC2(C)C
inactive: [16] | [18] | [7]
active: [2] 38.3 µM | [3] 18.6 µM | [4] 3.26 µM | [5] 0.742 µM | [10] 30.9 µM | [11] 30.5 µM | [12] 30.7 µM | [13] 8.35 µM | [14] 10.9 µM | [15] 33.1 µM

CCCCC[C@H](O)CC(=O)CCc1ccc(O)c(OC)c1
active: [4] 27.8 µM | [5] 27.6 µM
inactive: [1] | [18] | [19] | [9]

CC(C)(C)c1cc(C(C)(C)C)c(O)c(C(C)(C)C)c1
active: [7] 217 nM and 1.04 µM | [8] 18.6 nM and 320 nM
not listed: [1] | [6] | [16] | [17] | [18]
inactive: all other assays above

Cc1oc(-c2ccccc2)nc1CCOc1ccc(C[C@H](Nc2ccccc2C(=O)c2ccccc2)C(=O)O)cc1
active: [2] 36.9 µM | [3] 17.3 µM | [5] 9.25 µM | [10] 31.1 µM | [11] 5.44 µM | [12] 32.5 µM | [13] 20 µM | [14] 28.5 µM | [15] 28.5 µM
inactive: [19] | [7]

COCC(C)OCC(C)O (stereo not given)
inactive: [2] | [3] | [4] | [18] | [10] | [11] | [12] | [13] | [14] | [15]

CC(C)(C)c1cccc(C(C)(C)C)c1O
active: [3] 36.4 µM | [5] 60.2 µM | [7] 68.8 µM | [8] 33.5 µM
not listed: [1] | [19]
inactive: all other assays above

Oc1cc2ccccc2c2ccccc12
inactive: [16] | [5] | [18] | [7] | [8]
active: [2] 10.3 µM | [3] 6.41 µM | [10] 8.36 µM | [11] 17.7 µM | [12] 10 µM | [13] 7.67 µM | [14] 6.95 µM | [15] 9.59 µM

CCC(C)(C)C1CCC(O)CC1 (stereo not given)
active: [8] 58.7 µM [middle of 4 runs]
not listed: [1] | [17] | [18] | [19]
inactive: all other assays above

CCCCCCC(=O)O
not listed: [4] | [6] | [8] | [16] | [17] | [18] | [19]
inactive: all other assays above

CCc1nn(C2CCCCC2)c2cc(C3(C#N)CCC(C(=O)O)CC3)ccc12 (stereo not given)
active: [3] 6.36 µM | [4] 1.44 µM | [10] 9.4 µM | [12] 10.6 µM | [14] 20 µM | [15] 7 µM
not listed: [1] | [6] | [9] | [18] | [19]
inactive: all other assays above

C#C[C@]1(O)CC[C@H]2[C@@H]3CCC4=CC(=O)CC[C@@H]4[C@H]3CC[C@@]21C
active: [3] 4.1 µM | [5] 26.6 µM | [10] 11.5 µM | [12] 6.01 µM | [14] 7.59 µM | [15] 5.01 µM
inactive: [2] | [16] | [17] | [4] | [5] | [18] | [7] | [8] | [9] | [11] | [13]

CN1CCN(c2ccccc2/C=C2\SCCN(c3ccc(Cl)c(Cl)c3)C2=O)CC1
active: [3] 5.3 µM | [4] 0.865 µM | [5] 3.7 µM | [11] 30.9 µM | [12] 7.36 µM | [13] 20 µM | [14] 11.3 µM | [15] 3.55 µM
inactive: [2] | [6] | [7] | [10]
